This is a sample that favours compounds with a hit; in the whole collection about 4.1% have one here.
DAX1 inh-1: blocks DAX1 repression of SF-1 activated StAR promoter | HEK293T StAR-luciferase reporter, SF-1/DAX-1 repression relief | inhibition, % at 6.8 µM | 1.1% of 370,000 active | AID 652010;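 active = inhibition above the mean over all tested compounds plus 3 SD, cut at about 3.6% in these data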;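 also: 0% = DAX-1 cells with DMSO and 100% = cells lacking DAX-1 with DMSO; higher inhibition means more luminescence from relief of DAX-1 repression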
DAX1 inh-2: inhibits human nuclear receptor DAX1. HEK293 Gal4-DAX1 luciferase reporter, luminescence. inhibition, % at 6.75 µM. 0.99% of 340,000 active;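 active = inhibition above the mean over all tested compounds plus 3 SD, cut at about 4.2% in these data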;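 also: 0% = DAX1-transfected cells with DMSO and 100% = empty-vector control cells with DMSO; inhibition shows as a rise in luminescence from relieved DAX1 repression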
hcDAF-12 act: activates DAF-12 receptor from parasite H. contortus; activation, % at 6.8 µM; HEK293 hcDAF-12 lit1-tk-luc reporter, luminescence; 0% DMSO, 100% Δ7-dafachronic acid; 1.4% of 370,000 active;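 active = activation above the mean of all tested compounds plus 3 SD, cut at about 5.5% in these data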;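 also: 100% = response to 3 µM Δ7-dafachronic acid high control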
ssDAF12 agonist: activates DAF-12 receptor from parasite S. stercoralis | HEK293 ssDAF-12/GRIP1 lit1-tk-luc reporter, luminescence; % of 3 µM dafachronic acid response | activation, % at 6.8 µM | 1% of 370,000 active | AID 652126;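 active = activation above the mean over all tested compounds plus 3 SD, cut at about 0.9% in these data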;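 also: 0% = DMSO-only wells and 100% = 3 µM delta7-dafachronic acid wells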
hgDAF12 agonist: agonists of H. glycines DAF-12 nuclear receptor. HEK293 GAL4-hgDAF12 UAS-luciferase reporter, agonist luminescence; normalized to butyrate control. activation, % at 6.8 µM. 1.8% of 370,000 active;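 active = activation above a cutoff set at the mean of all screened compounds plus 3 SD, cut at about 10% in these data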;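 also: 0% = DMSO wells and 100% = sodium butyrate wells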
LXR ag: activates human LXR-beta, counter-screen for hcDAF-12 agonists; shares compounds with hcDAF-12 act; HEK293 Gal4-LXR tk-luc reporter, luminescence, 24 h; normalized: DMSO 0%, positive control 100%; activation, % at 6.8 µM; 3,400 tested, under 10 active; AID 743027;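 active = mean percent activation of the reporter above a cutoff set as the average over tested compounds plus their standard deviation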
Target sequence (P55055 whole entry, looked up, the tested form may be a part): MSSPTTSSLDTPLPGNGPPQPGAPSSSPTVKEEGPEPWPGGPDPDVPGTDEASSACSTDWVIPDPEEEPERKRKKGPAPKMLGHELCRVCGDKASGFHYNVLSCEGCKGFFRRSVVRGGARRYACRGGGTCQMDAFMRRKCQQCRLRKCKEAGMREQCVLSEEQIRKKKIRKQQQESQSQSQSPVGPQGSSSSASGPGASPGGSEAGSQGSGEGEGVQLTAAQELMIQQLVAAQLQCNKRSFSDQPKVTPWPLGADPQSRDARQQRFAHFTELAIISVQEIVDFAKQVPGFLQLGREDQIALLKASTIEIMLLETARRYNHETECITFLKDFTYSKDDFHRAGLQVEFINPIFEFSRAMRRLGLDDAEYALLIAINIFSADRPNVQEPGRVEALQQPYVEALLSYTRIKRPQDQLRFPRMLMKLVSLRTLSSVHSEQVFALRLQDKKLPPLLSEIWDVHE
hcDAF12 ag: confirmation of H. contortus DAF-12 agonists | shares compounds with hcDAF-12 act | HEK293 hcDAF-12 lit1-tk-luc reporter, luminescence; % of Δ7-dafachronic acid response | activation, % at 6.8 µM | 61% of 3,400 active | AID 743032;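 active = mean activation across triplicate tests above the threshold derived from the earlier primary screen, cut at about 5.5% in these data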;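 also: 0% = DMSO only wells and 100% = 3 µM Δ7-dafachronic acid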
* hit, by the source's call; · = not tested or not shown.

SMILES	DAX1 inh-1	DAX1 inh-2	hcDAF-12 act	ssDAF12 agonist	hgDAF12 agonist	LXR ag	hcDAF12 ag
c1ccc(-c2noc(C34CC5CC(CC(C5)C3)C4)n2)cc1	-0.1	-0.6	0.0	-0.7	0.1	·	·
O=C(CSc1nnc(-c2ccco2)n1-c1ccc(Cl)cc1)Nc1ccccc1-c1ccccc1	-0.9	·	-0.6	-1.8	-3.6	·	·
O=C(OCc1ccccc1)[C@H](Cc1ccccc1)NC(=O)[C@@H]1CC=C[C@@H]2CCN(C3CCCCC3)C(=O)[C@@H]21	·	·	1.6	-1.0	0.4	·	·
COc1cc(OC)cc(C(=O)NC(=S)N2CCCCC2c2cccnc2)c1 (stereo unspecified)	0.9	3.9	-0.3	-1.4	-2.4	·	·
Brc1ccc(-c2nc3ccccc3s2)s1	1.3	2.7	10.0*	1.2*	12.8*	1.4	11.4*
COC(=O)C[C@@H]1CC[C@H]2[C@@H](COc3ccc(NC(=O)Nc4ccccc4)cc3C(=O)N2C)O1	-0.3	·	1.4	-0.5	0.6	·	·
Cc1ccc(-c2nc3ccccc3[nH]2)cn1	0.8	4.0	2.5	-1.3	6.9	·	·
c1ccc(Nc2nc(-c3ccccn3)cs2)cc1	2.3	1.1	12.8*	1.3*	13.0*	1.6	11.1*
Cc1ccc2[nH]c3c(=O)n(CCCN4CCOCC4)cnc3c2c1	0.2	0.5	-1.8	0.0	-1.3	·	·
CC(=O)c1cccc2c(O)c(C3=Nc4ccccc4C3=O)[nH]c12	1.2	0.4	6.6*	1.2*	4.9	0.6	7.1*
Cc1ccc(CCNC(=O)C2CCN(S(=O)(=O)c3ccc4c(c3)CCC(=O)N4)CC2)cc1	0.9	1.1	-0.2	-0.4	1.1	·	·
COc1ccccc1C(=O)Nc1ccc2c(c1)OCO2	3.5	2.0	8.0*	1.6*	9.4	1.1	10.2*
CCN(CC)CC1CN(N=Cc2ccc([N+](=O)[O-])o2)C(=O)O1 (stereo unspecified)	-2.0	0.4	-0.9	-1.4	-0.9	·	·
COc1ccc(C(=O)C2(C(=O)Nc3cc(C)cc(C)c3)CC(c3ccccn3)=NO2)cc1 (stereo unspecified)	0.4	·	1.2	-0.6	7.4	·	·
O=[N+]([O-])c1ccc(S(=O)(=O)NCC2COc3ccccc3O2)cc1 (stereo unspecified)	0.9	0.6	2.8	-0.4	-0.1	·	·
COc1ccccc1C(=O)NC(=O)Nc1cccc(Cl)c1	1.9	3.5	13.3*	0.8	14.5*	1.9	17.9*
O=C(Nc1ccc2c(c1)OCO2)c1cccs1	2.7	0.7	6.6*	-0.3	11.9*	0.8	6.1*
CCCc1cc(C(=O)Nc2cccc(Cl)c2)no1	0.7	1.2	9.4*	-0.5	7.8	0.9	3.0
COCCNC(=O)c1ccc2ccccc2n1	1.3	0.6	2.4	-0.1	1.8	·	·
Cc1noc(C)c1-c1ccc(C(=O)NCc2ccco2)c2occc12	1.9	·	-0.4	-0.1	-1.2	·	·
O=C(NCCc1ccccc1)OCc1cn(Cc2ccc(F)c(F)c2)nn1	0.8	·	3.5	-1.3	1.9	·	·
COc1cc2ccccc2cc1C(=O)Nc1nccs1	0.5	0.8	10.0*	1.4*	10.6*	0.6	10.8*
O=C(Cn1cc(SCc2ccccc2Cl)c2ccccc21)N1CCOCC1	1.4	-1.0	11.0*	-0.7	5.7	0.5	4.7
Cn1c(NNC(=O)CCC2CCCCC2)cc(=O)n(C)c1=O	-0.8	0.8	0.1	-1.0	2.5	·	·
CC1=NN(c2ccc(C)cc2)C(=O)/C1=C\c1ccc(Br)s1	-0.3	0.5	9.5*	0.4	-0.5	-0.1	4.9
SMILES	DAX1 inh-1	DAX1 inh-2	hcDAF-12 act	ssDAF12 agonist	hgDAF12 agonist	LXR ag	hcDAF12 ag
CC(C)(C)NC(=O)CC1C[C@H](C(=O)N2CCCCC2)[C@@]2(CCc3ccccc3)c3[nH]c4ccccc4c3CCN2C1=O (stereo partly specified)	-0.4	1.0	0.1	-1.0	1.1	·	·
COc1ccc(N=Cc2c(O)[nH]c3ccccc23)cc1	4.2*	1.0	6.9*	1.1*	12.9*	1.7	10.7*
CCOc1ccc(-c2cc(C(=O)OC)c3n(c2=O)CCC3)cc1	-0.5	·	0.0	-1.2	0.1	·	·
O=C(O)c1cccc(COc2cccc3ccccc23)c1	3.4	-4.0	9.1*	1.3*	12.8*	1.6	9.4*
Nc1nn(-c2ccccc2)c(N)c1N=Nc1ccccc1F	2.8	-1.9	10.4*	2.1*	17.7*	1.9	8.8*
COc1ccc(CNC(=O)C(=O)c2cn(CC(=O)N3CCCC3)c3ccccc23)cc1	0.5	0.1	7.2*	0.4	0.7	0.0	3.4
